The text below walks through data of PubChem BioAssay AID2561 (National Center for Advancing Translational Sciences (NCATS), 2010).

Molecules are shown by their SMILES. Inconclusive results are not listed. A call without a number means that no potency is given here. Active and inactive are the calls of the source. Calls follow the shape of the dose curve; as a rule, active = well fitted inhibition curve with a large enough effect; inconclusive = small, poorly fitted or top-dose-only effect, or effect the other way; inactive = flat fitted curve, though single readings scatter.
Potency is read from the fitted curve at half-maximal effect.

The target in the test is Pyruvate kinase (Leishmania mexicana) (UniProt Q27686). The test is described as follows: Confirmation Assay for Inhibitors of Leishmania Mexicana Pyruvate Kinase (LmPK): for Probe SAR. Particulars: purified LmPK, ATP generation, Kinase-Glo luminescence; series mostly up to 57.5 µM. In a few lines: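 Purified L. mexicana pyruvate kinase (0.1 nM) with 0.5 mM PEP and 0.1 mM ADP in pH 7.2 imidazole buffer, 1 h at RT. ATP formed measured by Kinase-Glo luminescence; normalized to uninhibited and no-enzyme wells.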
Pyruvate kinase (Leishmania mexicana), sequence (Q27686 whole entry, looked up): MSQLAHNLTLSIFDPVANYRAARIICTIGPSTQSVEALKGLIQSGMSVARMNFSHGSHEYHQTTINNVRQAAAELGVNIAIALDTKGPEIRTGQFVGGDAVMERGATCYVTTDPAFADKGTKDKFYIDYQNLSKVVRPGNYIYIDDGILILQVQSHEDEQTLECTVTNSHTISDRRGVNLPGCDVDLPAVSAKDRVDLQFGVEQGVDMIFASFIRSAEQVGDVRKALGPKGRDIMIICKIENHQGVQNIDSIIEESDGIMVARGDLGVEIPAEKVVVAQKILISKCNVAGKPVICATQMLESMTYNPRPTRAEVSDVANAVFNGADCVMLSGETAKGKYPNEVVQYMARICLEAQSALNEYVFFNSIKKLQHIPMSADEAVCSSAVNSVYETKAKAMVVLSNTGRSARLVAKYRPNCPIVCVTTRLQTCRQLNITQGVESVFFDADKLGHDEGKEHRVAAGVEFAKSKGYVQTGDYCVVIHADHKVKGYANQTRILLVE
(In general: In Kinase-Glo more light means more ATP remaining.)
Take `Cc1ccc(OC2=NS(=O)(=O)c3ccccc32)cc1`: the Potency was 12.5 µM (active).
Then `O=S1(=O)N=C(Oc2cccc(-c3ccccc3)c2)c2ccccc21`, with 3.26 µM (active); and `N#Cc1ccccc1OC1=NS(=O)(=O)c2ccccc21`, with 5.8 µM (active).
For `Cc1ccccc1Nc1c(-c2ccccc2)nc2cccc(C)n12`, the Potency result was “inactive”.
As for `Cc1ccc(NS(=O)(=O)c2cccc(C(=O)O)c2)cc1C`, the Potency result is “inactive”.
Then `O=C1c2ccccc2C(=O)N1c1ccc(Cl)cc1`, with “inactive”.
Then `O=S1(=O)N=C(Oc2ccccc2-c2ccccc2)c2ccccc21`, with 3.66 µM (active); and `Cc1ccc(NS(=O)(=O)c2ccc3c(c2)NC(=O)CO3)cc1C`, with “inactive”.
Then `Cc1ccc(C)c(NC2=NS(=O)(=O)c3ccccc32)c1`, with “inactive”.
Regarding `Cc1ccn2c(NCc3ccco3)c(-c3ccccc3)nc2c1`, the Potency entry is “inactive”.
